In the supplement of paper PMC12350171:
Structures can show the parent of a compound that is named as a salt.

test system: P. vulgatus RND KO; test: growth AUC normalised to DMSO control (median) (fraction of control); higher = less growth inhibition, active = hit call of the paper; details: 20 µM;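 active = normalised median growth AUC below 0.1 of DMSO control; inactive = AUC 0.1 or higher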
Procedure, shortened: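 Anaerobic growth was tracked hourly at OD578 for 24 h in 96-well plates of mGAM seeded at OD578 0.01 with each approved-drug library compound at 20 μM and 1% DMSO. Strains had first been passaged twice overnight without oxygen. Three biological replicates were run. The reported median is the area under the curve, calculated by the trapezoidal rule on curves truncated at entry into stationary phase and normalised to vehicle wells on the same plate.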
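Further: active when median AUC fell below 0.1.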

Compound	growth AUC normalised to DMSO control
CCN[C@H]1CN(CCCOC)S(=O)(=O)c2sc(S(N)(=O)=O)cc21 [Brinzolamide]	0.986 (inactive)
CN1CCCN=C1/C=C/c1cccs1 [Pyrantel tartrate]	1.01 (inactive)
CN1CCc2cccc3c2[C@H]1Cc1ccc(O)c(O)c1-3 [R(-) Apomorphine hydrochloride hemihydrate]	1.02 (inactive)
CCCCCCCN(CC)CCCC(O)c1ccc(NS(C)(=O)=O)cc1 (stereo not given) [Ibutilide fumarate]	1.01 (inactive)
Clc1ccc2c(c1)C(N1CCNCC1)=Nc1ccccc1O2 [Amoxapine]	0.795 (inactive)
Cc1c(OCC(F)(F)F)ccnc1C[S+]([O-])c1nc2ccccc2[nH]1 (stereo not given) [Lansoprazole]	0.984 (inactive)
Nc1ccc(/N=N/c2ccccc2)c(N)n1 [Phenazopyridine hydrochloride]	1.03 (inactive)
C[C@]12CC[C@@H]3c4ccc(O)cc4C[C@@H](CCCCCCCCC[S+]([O-])CCCC(F)(F)C(F)(F)F)[C@H]3[C@@H]1CC[C@@H]2O (stereo not given in full) [Fulvestrant]	1.05 (inactive)
OCCOCCN1CCN(C(c2ccccc2)c2ccc(Cl)cc2)CC1 (stereo not given) [Hydroxyzine dihydrochloride]	0.989 (inactive)
CNCCCC12CCC(c3ccccc31)c1ccccc12 [Maprotiline hydrochloride]	0.947 (inactive)
CC[C@H](C)C(=O)O[C@H]1C[C@H](O)C=C2C=C[C@H](C)[C@H](CC[C@@H](O)C[C@@H](O)CC(=O)O)[C@H]21 [Pravastatin]	1.05 (inactive)
S=c1[nH]cnc2nc[nH]c12 [Mercaptopurine]	1.01 (inactive)
CC/C(=C(\c1ccccc1)c1ccc(OCCN(C)C)cc1)c1ccccc1 [Tamoxifen citrate]	0.968 (inactive)
CC(=O)OCC(=O)[C@@]1(O)CC[C@H]2[C@@H]3CCC4=CC(=O)CC[C@]4(C)[C@@]3(F)[C@@H](O)C[C@@]21C [Fludrocortisone acetate]	1.02 (inactive)
CC[C@@H](CO)NCCN[C@@H](CC)CO [Ethambutol dihydrochloride]	1.01 (inactive)
O=C(Nc1cccc2c(=O)cc(-c3nnn[nH]3)oc12)c1ccc(OCCCCc2ccccc2)cc1 [Pranlukast]	0.968 (inactive)
CC(=C(CCO)SSCC1CCCO1)N(C=O)Cc1cnc(C)nc1N (stereo in doubt) [Fursultiamine hydrochloride]	1.02 (inactive)
Cc1ncc([N+](=O)[O-])n1CC(O)CCl (stereo not given) [Ornidazole]	0.0124 (active)
CCC(=O)O[C@]1(C(=O)SCF)[C@H](C)C[C@H]2[C@@H]3C[C@H](F)C4=CC(=O)C=C[C@]4(C)[C@@]3(F)[C@@H](O)C[C@@]21C [Fluticasone propionate]	0.998 (inactive)
Cc1cccc(C)c1OCC(C)N (stereo not given) [Mexiletine hydrochloride]	1.03 (inactive)

Compound	growth AUC normalised to DMSO control
CCC(=O)OCC(=O)[C@@]1(OC(=O)CC)[C@H](C)C[C@H]2[C@H]3[C@H]([C@@H](O)C[C@@]21C)[C@@]1(C)C=CC(=O)C=C1C[C@H]3Cl [Alclometasone dipropionate]	1.03 (inactive)
NC(=O)c1cccnc1 [Nicotinamide]	1.07 (inactive)
c1ccc(CC2=NCCN2)cc1 [Tolazoline hydrochloride]	1.02 (inactive)
COc1cccc2c1C(=O)c1c(O)c3c(c(O)c1C2=O)C[C@@](O)(C(=O)CO)C[C@@H]3O[C@H]1C[C@H](N)[C@H](O)[C@H](C)O1 [Doxorubicin hydrochloride]	0.948 (inactive)
CC(=O)NC[C@H]1CN(c2ccc(N3CCOCC3)c(F)c2)C(=O)O1 [Linezolid]	0.00951 (active)
NC1CCN(c2nc3c(cc2F)c(=O)c(C(=O)O)cn3-c2ccc(F)cc2F)C1 (stereo not given) [Tosufloxacin hydrochloride]	0.0157 (active)
CCn1cc(C(=O)O)c(=O)c2cc(F)c(N3CCNCC3)cc21 [Norfloxacin]	0.922 (inactive)
CCC1=C(C)CN(C(=O)NCCc2ccc(S(=O)(=O)NC(=O)N[C@H]3CC[C@H](C)CC3)cc2)C1=O [Glimepiride]	1.03 (inactive)
COc1ccc(C(=O)c2ccccc2O)c(O)c1 [Dioxybenzone]	0.981 (inactive)
C[C@H](O)C(=O)Nc1c(I)c(C(=O)NC(CO)CO)c(I)c(C(=O)NC(CO)CO)c1I [Iopamidol]	1.08 (inactive)
CCCOc1ccccc1-c1nc2[nH]nnc2c(=O)[nH]1 [Zaprinast]	1 (inactive)
CCCCc1oc2ccccc2c1C(=O)c1cc(I)c(OCCN(CC)CC)c(I)c1 [Amiodarone hydrochloride]	1.02 (inactive)
CC(C(=O)O)c1ccc(-c2ccccc2)c(F)c1 (stereo not given) [Flurbiprofen]	0.994 (inactive)
C[C@]12C=CC(=O)C=C1CC[C@@H]1[C@@H]2[C@@H](O)C[C@@]2(C)[C@H]1CC[C@]2(O)C(=O)CO [Prednisolone]	0.976 (inactive)
CNCCc1ccccn1 [Betahistine mesylate]	1 (inactive)
C[C@]12C=CC(=O)C=C1CC[C@@H]1[C@@H]2C(=O)C[C@@]2(C)[C@H]1CC[C@]2(O)C(=O)CO [Prednisone]	1.02 (inactive)
C[N+](C)(C)CCCCCC[N+](C)(C)C [Hexamethonium dibromide dihydrate]	0.992 (inactive)
CCCCNC(=O)NS(=O)(=O)c1ccc(C)cc1 [Tolbutamide]	1.02 (inactive)
COc1cc2nc(N3CCN(C(=O)C4CCCO4)CC3)nc(N)c2cc1OC (stereo not given) [Terazosin hydrochloride]	1.03 (inactive)
CC(=O)N1CCN(c2ccc(OCC3COC(Cn4ccnc4)(c4ccc(Cl)cc4Cl)O3)cc2)CC1 (stereo not given) [Ketoconazole]	0.955 (inactive)
